Source: PubChem BioAssay
A1 inh: inducers of caspase activity in MEF A1-2A-BIM cells, primary screen, A1 inhibitor project, cell-based, CaspaseGlo luminescence; caspase-Glo luminescence, 3 h; percent of clofoctol signal, DMSO as zero; caspase activation, % (concentration not given with the values); 0.51% of 21,000 active; AID 2241, 2010;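 active = most replicate scores above 10, or exactly half above 10 with mean activity above 10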;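 note: effector caspase 3 and 7 activity cleaving a DEVD luciferin substrate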
Numbers stand for hits; i = inactive. This is one part of a sample in which hits are shown more often than they occur.

SMILES	A1 inh
CN(C(=O)c1ccc(Cl)cc1)c1ccc(Cl)cc1C(=O)c1ccccc1	i
Cc1ccccc1CN1CCN(C(C)C)CC1	i
CCCc1nc(-c2ccccn2)nc(OC(=O)N(C)C)c1Cc1c(F)cccc1Cl	i
CN[C@@H]1C[C@@]2(C)O[C@@H]([C@@H]1OC)n1c3ccccc3c3c4c(c5c6ccccc6n2c5c31)C(=O)NC4	84
CC1=CC2/C=C(\C)CCC(O)C(O)/C=C/C(=O)C23C(=O)NC(CC(C)C)C3C1C (stereo unspecified)	77
O=C1NC(=O)C(=Cc2cn(Cc3ccccc3)c3ccccc23)C(=O)N1	33
CCc1ccc(CN2CCN(Cc3ccc(CC)cc3)CC2)cc1	i
O=C(CC[N+](=O)[O-])OC[C@H]1O[C@@H](O)[C@H](OC(=O)CC[N+](=O)[O-])[C@@H](OC(=O)CC[N+](=O)[O-])[C@@H]1OC(=O)CC[N+](=O)[O-]	i
CCC(C)N=Cc1c(O)[nH]c(=O)[nH]c1=O (stereo unspecified)	i
Cc1[nH]c2ccccc2c1CCNCC(C)(C)C	i
CO[C@H]1[C@H](O)[C@H](O[C@H]2CC[C@]3(C)C4CC[C@]5(C)C(C6=CC(=O)OC6)CC[C@]5(O)C4CC[C@@H]3C2)O[C@@H](C)[C@@H]1O (stereo partly specified)	i
Cc1ccc(S(=O)(=O)N2CCCCC2)cc1C(=O)Oc1cccc2cccnc12	i
COCc1cc(OC(=O)N(C)C)nc(COc2ccc(Cl)cc2)n1	i
CC(O)CN1CC2CC(C1)c1cccc(=O)n1C2 (stereo unspecified)	i
O=C(c1ccc2nc(N3CCCCC3)sc2c1)N1CCC2(CC1)OCCO2	i
N#CC(c1ccccc1)c1ccccc1	i
C=C1[C@@H](C)[C@H]2[C@H](Cc3ccccc3)NC(=O)[C@]23OC(=O)/C=C\[C@H](O)CCC[C@@H](C)C/C=C/[C@H]3[C@@H]1O	30
CCN(CC)CCc1c(C)c2ccc(O)cc2oc1=O	i
CC(C)Sc1nnc(OC(=O)N(C)C)n1-c1cccc(C(F)(F)F)c1	i
CCC1(CC)OC(c2cccnc2)Nc2ccccc21 (stereo unspecified)	i
C/C=C\C(=O)O[C@@H]1C[C@H]2O[C@@H]3C=C(C)C(=O)C[C@]3(C)[C@]1(C)[C@]21CO1	11
O=[P+](c1ccccc1)c1ccccc1	i
CCCCc1nc2ccccc2c(=O)n1-c1ccc(C)cc1	i
N#CC1(P(=S)(c2ccccc2)c2ccccc2)CCCC1	i
Cc1ccc(NC(=O)c2cccc(OC(=O)N(C)c3ccccc3)c2)cc1C	i
SMILES	A1 inh
CC1(C)C(=O)C=C[C@@]2(C)C1C(=O)C(=O)[C@]1(C)C2CC[C@@]2(C)[C@H](c3ccoc3)C[C@H]3O[C@]321 (stereo partly specified)	i
CC1=CC2OC3[C@H](O)C[C@@](C)([C@]34CO4)[C@@]2(CO)[C@H](O)C1=O (stereo partly specified)	i
CC(/C=C/[C@@]1(C)[C@H](C)CCC(=O)[C@@H]1C)=C\Cc1c(O)c(Cl)c(C)c(C=O)c1O	i
CC(=O)OC[C@]12CCC(C)=C[C@H]1O[C@@H]1[C@H](O)[C@@H](OC(C)=O)[C@@]2(C)[C@]12CO2	16
Cc1nc(-c2ccccc2)nc(OC(=O)N(C)C)c1Oc1cccc(C(F)(F)F)c1	i
CC(=O)OC[C@]12C[C@H](O)C(C)=C[C@H]1O[C@@H]1[C@H](O)[C@@H](OC(C)=O)[C@@]2(C)[C@]12CO2	13
CCn1cnc2c(Nc3cccc(Cl)c3)nc(N[C@@H]3CCCC[C@@H]3N)nc21	26
COc1cc2c(c(OC)c1OC)-c1cc3c(cc1[C@H](OC(C)=O)[C@H]1COC(=O)[C@@H]1C2)OCO3	i
CCCC12CNCC(C)(CNC1)C2=O	i
CCc1ccc(NC2=NCCS2)cc1	i
CCSc1nc2ccccc2c(=O)n1-c1cccc(OC)c1	i
Cc1ccc2[nH]cc(CC(C)N)c2c1 (stereo unspecified)	i
CCC(C)(O)C(=O)O[C@H]1C(=O)O[C@@H]2C[C@H]3C(C)=CC(=O)[C@@H](O)[C@]3(C)[C@H]3[C@@]4(O)OC[C@]32[C@@H]1[C@@H](C)[C@H]4O (stereo partly specified)	i
C/C=C(/C)C(=O)O[C@H]1C(C)=C2[C@H]([C@@H]1OC(=O)CCCCC)[C@@](C)(OC(C)=O)C[C@H](OC(=O)CCC)[C@@]1(O)[C@H]2OC(=O)[C@@]1(C)O	i
CCOC(=O)C1=C(CN2CC=C(c3ccccc3)CC2)NC(=O)NC1c1ccc(OC)cc1 (stereo unspecified)	i
